From PubChem BioAssay AID1159580 (chemical genetic matrix, 2015)
Screen size: about 5,500 compounds; about 2,000 (36%) were called active. Inconclusive results (about 18%) are left out. Rule as the data show it: active = normalized growth mostly below about 0.91 (no sharp cut-off); inconclusive = no clear call, values can overlap the other calls; inactive = mostly above about 0.92. The list shows a part of the results.

Test: chemical genetic growth profiling, strain panel (AID 1159580);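 also: tested at 20 µM; growth read once vehicle control cultures reached saturation at 30 °C; 1 = growth at the plate median or of vehicle wells; lower values mean less growth of the strain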
Conditions: S. cerevisiae deletion strains, growth OD
[1] = locus YAL013W, strain DEP1, hits give low values
[2] = locus YAL040C, strain CLN3, hits give low values
[3] = locus YCL061C, strain MRC1 (second series), hits give low values
[4] = locus YER002W, strain NOP16, hits give low values
[5] = locus YMR263W, strain SAP30, hits give low values
[6] = locus YNL175C, strain NOP13, hits give low values
[7] = locus YNL197C, strain WHI3, hits give low values
[8] = locus YNL224C, strain SQS1, hits give low values
[9] = locus YOR083W, strain WHI5 (second series), hits give low values
[10] = locus YPL055C, strain LGE1, hits give low values

Measured: normalized growth

c1ccc2nc(C3=NCCN3)ccc2c1
inactive: [1] 0.99 | [2] 1.04 | [3] 0.986 | [4] 0.993 | locus YGR229C, strain SMI1, hits give low values 0.955 | [5] 0.982 | [6] 0.995 | [7] 0.996 | [8] 0.993 | [9] 1 | [10] 1.01 | locus YPL241C, strain CIN2, hits give low values 0.987

NC(=O)CN1CC(O)CC1=O (stereo not given)
inactive: [1] 1 | [2] 1 | [3] 1 | locus YDR363W, strain ESC2, hits give low values 0.995 | [4] 1.01 | locus YGR078C, strain PAC10, hits give low values 1.02 | locus YJR075W, strain HOC1, hits give low values 1.01 | [5] 1 | [6] 1.01 | [7] 1.01 | [8] 1 | [9] 1 | [10] 1.01
